# Active and inactive are the calls of the source.
# Legend:
# [1] = small molecules captured by biotinylated probe aFSTL3 – biochemical, small-molecule microarray, fluorescence 635/667, stem cell growth factor project, primary screen (AID 1064); details: higher = more signal;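 further: measures binding of the biotinylated anti-FSTL3 antibody to printed compounds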
# [2] = binders from COS7 lysate, DM2A8 probe, primary screen, torsin A project, cell lysate, small-molecule microarray, fluorescence 635/667 (AID 1065); details: higher = more signal, COS7 lysate expressing mutant human TOR1A
# [3] = small molecules captured by biotinylated probe aFGF2 – biochemical, small-molecule microarray, fluorescence 635/667, stem cell growth factor project, primary screen (AID 1067); details: higher = more signal;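 further: measures binding of biotinylated aFGF2 protein to printed compounds on slides; z-score merges feature fluorescence and signal-to-noise across triplicate slides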
# [4] = small molecules captured by biotinylated probe aFGF10 – biochemical, small-molecule microarray, fluorescence 635/667, stem cell growth factor project, primary screen (AID 1071); details: higher = more signal;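 further: score merges 667 nm spot intensity and signal to noise from triplicate slides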
# [5] = target: Neurogenic locus notch homolog protein 2 (Homo sapiens) (UniProt Q04721); assay: small molecules binding Notch2 protein – biochemical, small-molecule microarray, 635 nm fluorescence, stem cell growth factors, primary screen (AID 1073); details: higher = more signal
# Sequence of Neurogenic locus notch homolog protein 2 (Homo sapiens) (Q04721 whole entry, looked up, canonical isoform): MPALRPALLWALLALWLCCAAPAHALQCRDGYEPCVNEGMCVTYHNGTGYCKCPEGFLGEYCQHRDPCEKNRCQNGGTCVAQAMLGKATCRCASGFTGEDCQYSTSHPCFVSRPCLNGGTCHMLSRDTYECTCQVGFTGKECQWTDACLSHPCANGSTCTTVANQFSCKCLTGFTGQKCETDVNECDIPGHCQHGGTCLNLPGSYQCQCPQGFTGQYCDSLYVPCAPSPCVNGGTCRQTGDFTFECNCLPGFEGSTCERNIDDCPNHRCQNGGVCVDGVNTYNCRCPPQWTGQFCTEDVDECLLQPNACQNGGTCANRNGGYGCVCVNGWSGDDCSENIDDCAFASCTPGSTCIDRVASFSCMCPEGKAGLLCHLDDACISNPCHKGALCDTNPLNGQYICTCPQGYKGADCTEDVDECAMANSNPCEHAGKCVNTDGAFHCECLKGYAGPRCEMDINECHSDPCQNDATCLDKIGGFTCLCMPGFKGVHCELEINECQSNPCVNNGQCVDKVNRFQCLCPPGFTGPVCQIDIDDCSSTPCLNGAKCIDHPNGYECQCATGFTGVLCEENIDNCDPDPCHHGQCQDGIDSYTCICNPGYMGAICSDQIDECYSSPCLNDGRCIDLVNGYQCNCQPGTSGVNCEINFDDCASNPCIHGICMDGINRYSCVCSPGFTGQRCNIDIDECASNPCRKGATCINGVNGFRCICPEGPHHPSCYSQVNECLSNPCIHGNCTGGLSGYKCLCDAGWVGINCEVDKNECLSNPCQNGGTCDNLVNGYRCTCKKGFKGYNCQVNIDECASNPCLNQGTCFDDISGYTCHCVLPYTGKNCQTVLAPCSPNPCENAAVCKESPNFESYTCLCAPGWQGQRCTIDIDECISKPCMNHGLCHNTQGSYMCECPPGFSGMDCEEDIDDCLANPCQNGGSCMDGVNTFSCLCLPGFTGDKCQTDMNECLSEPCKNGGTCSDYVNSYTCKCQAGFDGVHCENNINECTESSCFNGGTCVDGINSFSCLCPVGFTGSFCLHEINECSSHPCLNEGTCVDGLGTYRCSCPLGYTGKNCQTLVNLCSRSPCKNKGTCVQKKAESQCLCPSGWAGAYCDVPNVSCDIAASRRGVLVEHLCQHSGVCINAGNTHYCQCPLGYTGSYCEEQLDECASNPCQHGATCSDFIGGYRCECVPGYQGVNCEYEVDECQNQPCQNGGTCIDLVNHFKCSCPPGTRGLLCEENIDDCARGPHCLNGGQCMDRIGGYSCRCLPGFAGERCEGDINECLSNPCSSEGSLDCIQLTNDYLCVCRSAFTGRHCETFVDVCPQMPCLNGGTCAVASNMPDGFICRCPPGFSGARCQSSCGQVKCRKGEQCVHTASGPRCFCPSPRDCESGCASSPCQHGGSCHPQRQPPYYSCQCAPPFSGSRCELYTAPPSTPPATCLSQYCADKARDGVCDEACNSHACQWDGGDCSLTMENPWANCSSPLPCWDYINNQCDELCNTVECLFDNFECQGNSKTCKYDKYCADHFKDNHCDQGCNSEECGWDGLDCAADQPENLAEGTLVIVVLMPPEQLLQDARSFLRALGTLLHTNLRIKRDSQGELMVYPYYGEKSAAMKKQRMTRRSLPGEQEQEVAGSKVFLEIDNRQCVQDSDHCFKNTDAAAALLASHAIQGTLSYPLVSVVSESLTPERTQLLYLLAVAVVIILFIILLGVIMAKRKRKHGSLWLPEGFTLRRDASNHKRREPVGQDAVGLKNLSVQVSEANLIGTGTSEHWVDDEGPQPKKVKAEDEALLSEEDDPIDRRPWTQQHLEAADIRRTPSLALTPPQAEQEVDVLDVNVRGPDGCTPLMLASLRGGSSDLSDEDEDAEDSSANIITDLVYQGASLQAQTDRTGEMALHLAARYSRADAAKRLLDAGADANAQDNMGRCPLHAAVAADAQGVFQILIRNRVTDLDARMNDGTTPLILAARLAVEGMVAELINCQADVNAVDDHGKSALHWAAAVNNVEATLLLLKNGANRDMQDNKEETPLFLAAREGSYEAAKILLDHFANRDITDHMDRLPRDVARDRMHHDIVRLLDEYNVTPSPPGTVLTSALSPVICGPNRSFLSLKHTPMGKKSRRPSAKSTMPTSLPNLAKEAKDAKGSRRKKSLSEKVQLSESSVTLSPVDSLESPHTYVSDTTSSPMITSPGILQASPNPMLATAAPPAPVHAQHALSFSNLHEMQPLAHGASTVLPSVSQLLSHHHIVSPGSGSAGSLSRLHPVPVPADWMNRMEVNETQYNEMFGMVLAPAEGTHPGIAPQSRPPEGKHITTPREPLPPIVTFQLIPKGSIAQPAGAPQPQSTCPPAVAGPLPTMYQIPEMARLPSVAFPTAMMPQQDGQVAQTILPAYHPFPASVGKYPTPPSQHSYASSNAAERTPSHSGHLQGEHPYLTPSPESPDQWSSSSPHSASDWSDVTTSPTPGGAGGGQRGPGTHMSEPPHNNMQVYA
# [6] = target: Pro-neuregulin-1, membrane-bound isoform (Homo sapiens) (UniProt Q02297); assay: small molecules binding neuregulin-1 protein – biochemical, small-molecule microarray, fluorescence 635/667, psychiatric disease protein project, primary screen (AID 1075); details: NRG1 binding, 635 nm fluorescence, higher = more signal;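 further: score combines 667 nm spot fluorescence with signal to noise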
# Sequence of Pro-neuregulin-1, membrane-bound isoform (Homo sapiens) (Q02297 whole entry, looked up, the tested form may be a part, canonical isoform): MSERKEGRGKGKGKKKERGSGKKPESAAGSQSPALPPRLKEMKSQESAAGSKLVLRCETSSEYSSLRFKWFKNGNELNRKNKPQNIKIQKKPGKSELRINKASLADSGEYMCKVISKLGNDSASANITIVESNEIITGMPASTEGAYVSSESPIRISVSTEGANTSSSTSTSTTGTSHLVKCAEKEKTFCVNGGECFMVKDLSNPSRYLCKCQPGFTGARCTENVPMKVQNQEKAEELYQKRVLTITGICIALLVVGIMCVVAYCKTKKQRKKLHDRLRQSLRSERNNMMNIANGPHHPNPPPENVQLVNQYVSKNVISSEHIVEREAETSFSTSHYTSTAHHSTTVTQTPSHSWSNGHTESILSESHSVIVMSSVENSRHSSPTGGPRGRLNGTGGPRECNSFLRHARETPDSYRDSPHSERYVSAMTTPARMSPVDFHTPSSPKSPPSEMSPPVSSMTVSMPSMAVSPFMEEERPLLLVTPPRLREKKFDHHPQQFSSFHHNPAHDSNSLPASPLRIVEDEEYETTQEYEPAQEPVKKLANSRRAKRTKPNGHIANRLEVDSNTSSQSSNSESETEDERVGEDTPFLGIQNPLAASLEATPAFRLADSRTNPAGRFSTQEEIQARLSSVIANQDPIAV
# [7] = tested on: Neuregulin-1 EGF-like domain; assay: small molecules binding NRG1 EGF domain – biochemical, small-molecule microarray, 635 nm fluorescence, primary screen (AID 1081); details: higher = more signal;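 further: binding of the protein to compounds printed on small-molecule microarray slides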
# [8] = FRG1 expression reporter modulators in myotubes – cell-based, C2C12 myotubes, firefly/Renilla luciferase, luminescence, FRG1 inhibition for FSHD, primary screen (AID 1084); details: FRG1 promoter luciferase, higher = more signal, called active from +8 up or from −8 down
# [9] = small molecules captured by biotinylated probe aFST – biochemical, small-molecule microarray, fluorescence 635/667, stem cell growth factor project, primary screen (AID 1086); details: higher = more signal;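 further: score merges 667 nm fluorescence with signal-to-noise of each printed compound spot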
# [10] = binders of probe aHhip on microarray, primary screen, stem cell growth factor project, biochemical, small-molecule microarray, fluorescence 635/667 (AID 1087); details: higher = more signal;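 further: score merges spot fluorescence at 667nm with spot signal to noise ratio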
SMILES,composite z-score [1],composite z-score [2],composite z-score [3],composite z-score [4],composite z-score [5],composite z-score [6],composite z-score [7],z-score [8],composite z-score [9],composite z-score [10]
CCOC(=O)[C@H](CC(C)C)NC(=O)CCC1CC(OC(=O)NCc2ccc3c(c2)OCO3)CC2(CCCC(COC(=O)NCCC(C)C)O2)O1 (stereo not given in full),-0.495,-0.146,-0.119,0.01,-0.195,0.169,0.312,1.38 (inactive),-0.11,-0.291
CCOC(=O)[C@H](Cc1ccccc1)NC(=O)CCC1CC(OC(=O)NCc2ccc3c(c2)OCO3)CC2(CCCC(COC(=O)NCCOC)O2)O1 (stereo not given in full),-0.444,1.85,-0.0533,0.688,0.994,0.63,0.773,1.75 (inactive),0.412,0.524
CCOC(=O)CCN1C(=O)[C@H]2[C@@H]3C(=CC[C@H]2C1=O)C(=O)[C@H]1O[C@H]1[C@H]3O,-0.128,-0.42,-0.137,-0.199,-0.582,-0.426,0.503,-2.91 (inactive),-0.481,-0.137
CCCNC(=O)OC[C@H]1O[C@H](CCON=C2c3cc(OC)ccc3O[C@H](c3cccc(OC)c3)[C@H]2O)C=C[C@@H]1Oc1ccc(OC)cc1,-0.231,0.768,-0.0647,0.884,1.17,0.64,0.93,0.446 (inactive),0.167,-0.0237
C#CCCCON=C1C[C@@H](O)[C@@H](O)[C@@H]2[C@@H]3C(=O)N(CC)C(=O)[C@@H]3CC[C@H]12,-0.281,0.368,-0.0885,0.236,0.03,1.16,0.528,-0.234 (inactive),0.0594,-0.128
COc1ccc(COC(=O)NN=C2C[C@@H](O)[C@@H](O)[C@@H]3[C@@H]4C(=O)N(C5CCCCC5)C(=O)[C@@H]4CC[C@@H]23)cc1,0.848,-0.132,-0.0883,-0.176,-0.515,-0.112,-0.313,0.468 (inactive),1.34,-0.48
COC(=O)[C@H](C)NC(=O)CCC1CC(OC(=O)NCc2cccc3ccccc23)CC2(CCCC(COC(=O)NCCCN3CCCC3=O)O2)O1 (stereo not given in full),-0.669,-0.158,-0.141,0.119,1.43,0.567,0.925,-3.13 (inactive),1.01,0.208
COC(=O)[C@H](C)NC(=O)CCC1CC(OC(=O)NCCc2ccc(F)cc2)CC2(CCCC(COC(=O)NCC3CCCCC3)O2)O1 (stereo not given in full),-0.429,0.437,-0.116,0.605,1.32,0.618,1.06,0.617 (inactive),0.486,-0.143
C[C@H]1CC[C@@H](C(=O)O)N[C@@H]1c1ccc(C#Cc2ccccc2)cc1,-0.214,0.0872,0.0166,0.505,1.32,0.736,1.24,3.31 (inactive),0.316,0.176
CC(CCN1CCCCc2nc(C)c(C)cc21)=NO[C@H](C)c1cn([C@@H]2COC[C@H]2O)nn1,-0.565,2.25,-0.126,0.517,1.11,0.172,1.18,0.227 (inactive),0.462,-0.0772
CC(C)=NOC(C)CN1CCCc2nc(C)c(C)cc21 (stereo not given),-0.39,-0.184,-0.0408,0.897,0.652,0.702,0.61,0.833 (inactive),0.17,-0.201
CON=C(C)CCN1CCc2nc(-c3ccccc3)c(-c3ccccc3)cc2C1,-0.262,-0.052,-0.128,-0.149,0.195,0.387,-0.961,0.953 (inactive),0.0046,-0.201
COC(=O)[C@@H]1CC[C@H](C)[C@@H](c2ccc(C)cc2)N1C(=O)c1ccc(C=NOC[C@@H](O)[C@H]2O[C@@H]3OC(C)(C)O[C@@H]3[C@H]2O)cc1,-0.264,0.123,-0.0138,0.343,0.962,0.441,0.72,0.453 (inactive),0.794,-0.271
COCC#Cc1ccc([C@@H]2N[C@H](C(=O)O)CC[C@H]2C)cc1,-0.308,-0.087,-0.12,0.0921,0.314,-0.595,-0.616,-1.34 (inactive),0.399,0.132
COc1ccc(O[C@H]2C=C[C@@H](c3ccccc3)O[C@@H]2CON=C(C)CCN2CCCc3nc(C)c(C)cc32)cc1,-0.353,0.0823,-0.0812,0.076,0.476,0.626,0.954,-0.303 (inactive),0.698,-0.0328
CO[C@H]1COC(=O)CCC[C@H](C)[C@@H](OC)COC(=O)CC=C[C@@H]1C,-0.673,0.929,-0.122,0.227,0.0458,-0.21,-0.179,-0.0314 (inactive),-0.106,-0.0237
C#CCCCON=C1C[C@@H](O)[C@@H](O)[C@@H]2[C@@H]3C(=O)N(C4CCCCC4)C(=O)[C@@H]3CC[C@@H]12,0.835,0.0616,-0.115,-0.0372,0.766,0.846,0.565,0.287 (inactive),-0.0386,0.312
CC(C)(C)N1C(=O)[C@H]2[C@H]3[C@H](O)[C@H](O)CC(=NOC[C@@H](O)COCc4ccco4)[C@@H]3CC[C@H]2C1=O,0.812,0.152,-0.0193,0.112,0.0503,-0.0263,-0.214,0.528 (inactive),-0.0115,-0.0994
Cc1ccc2[nH]c3nc(CCCn4ccnc4-c4ccccc4)nnc3c2c1,-0.172,0.616,-0.119,0.247,1.63,0.742,1.12,0.921 (inactive),0.26,0.0274
COc1ccc(O[C@H]2C=C[C@@H](c3ccccc3)O[C@@H]2CO)cc1,-0.176,-0.15,-0.121,0.291,-0.359,-0.224,-0.134,0.403 (inactive),-0.221,0.0458
COc1ccc(O[C@H]2C=C[C@@H](C#Cc3ccccc3)O[C@@H]2CO)cc1,-0.213,0.0018,-0.0206,0.457,0.339,0.658,0.644,-1.37 (inactive),0.137,-0.236
O=C1[C@H]2[C@H]3[C@H](O)[C@H](O)CC(=NOC[C@@H](O)COCc4ccco4)[C@@H]3CC[C@H]2C(=O)N1Cc1ccc2c(c1)OCO2,-0.622,2.39,-0.292,-0.738,-0.541,-0.285,1.1,-0.196 (inactive),-0.0769,0.2
